Results on eight molecules are retold here after PubChem BioAssay (NCI).

About 83,000 compounds went through this panel and 20% of them were active in at least one assay; those are over-represented in the sample as a whole.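 Plates (96-well) were seeded with cells, treated with compound at one concentration, and incubated for 48 hours before percent growth was determined.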 Unmarked numbers belong to inactive results. Active and inactive are the calls of the source. How the source made its calls: active means growth percent below 10; inactive means the rest.

Test systems include NCI-H23 lung; NCI-H226 lung; NCI-H322M lung; HOP-62 NSCLC; NCI-H460 lung; HOP-92 NSCLC; NCI-H522 lung; A549/ATCC NSCLC; 786-0 renal; COLO 205 colon; DU-145 prostate; K-562 leukemia; MALME-3M melanoma; MDA-MB-231 breast; RXF 393 renal; SF-268 CNS; SF-295 CNS; SF-539 CNS; UACC-257 melanoma.
What all share (experiment): NCI-60 one-dose screen, 48 h (100 = growth as untreated, 0 = no growth, -100 = all killed)
Conditions in all cases: 10 µM unless noted

On to `CO[C@H]1/C=C/O[C@@]2(C)Oc3c(C)c(O)c4c(c3C2=O)C(=O)C(/C=N/N(c2ccccc2)c2ccccc2)=C(NC(=O)/C(C)=C\C=C\[C@H](C)[C@H](O)[C@@H](C)[C@@H](O)[C@@H](C)[C@H](OC(C)=O)[C@@H]1C)C4=O`, for which the growth is 5.83% (active) in the experiment with NCI-H23 lung; 18.4% with NCI-H226 lung; 22.2% with NCI-H322M lung; -76.7% (active) in the experiment with HOP-62 NSCLC; -50.7% (active) in the experiment on NCI-H460 lung; -48.6% (active) with HOP-92 NSCLC. The growth in the experiment with NCI-H522 lung is -24% (active); in the experiment on A549/ATCC NSCLC, 3.7% (active); in the experiment on 786-0 renal, 3.91% (active); in the experiment on COLO 205 colon, -60.3% (active); in the experiment on DU-145 prostate it was 12.9%; with K-562 leukemia, 7.47% (active). Further, the growth in the experiment with MALME-3M melanoma was -43.9% (active); in the experiment with MDA-MB-231 breast, -40.1% (active); in the experiment on RXF 393 renal, -61.9% (active); in the experiment on SF-268 CNS, 14.9%; in the experiment with SF-295 CNS it was -72.3% (active); with SF-539 CNS it was -69.8% (active). The growth in the experiment on UACC-257 melanoma is -22.5% (active).

As for `CCCCNC(=O)NS(=O)(=O)c1ccc(N2N=C(c3ccc(C)cc3C)CC2c2ccc(N(C)C)cc2)cc1` (stereo unspecified), the growth in the experiment with NCI-H23 lung is 69.5%; in the experiment with NCI-H226 lung, 82.9%; in the experiment on NCI-H322M lung, 87.4%; in the experiment with HOP-62 NSCLC it was 88.6%; in the experiment on NCI-H460 lung it was 39.2%; in the experiment with HOP-92 NSCLC it was 71.5%. The growth in the experiment on NCI-H522 lung was 50%; with A549/ATCC NSCLC it was 40.6%; with 786-0 renal, 53.1%; in the experiment on COLO 205 colon it was 75.6%; in the experiment with DU-145 prostate it was 84.8%; with K-562 leukemia, 44.4%. The growth with MALME-3M melanoma was 101%; with MDA-MB-231 breast it was 80.1%; in the experiment on RXF 393 renal it was 79.5%; with SF-268 CNS, 79.9%; with SF-539 CNS, 62.6%; in the experiment on UACC-257 melanoma it was 66.1%.

For the molecule `O=C(Nc1cccc2[nH]c(C(F)(F)F)nc12)c1cc(Cl)ccc1Cl`, the growth in the experiment with NCI-H23 lung was -3.56% (active); in the experiment on NCI-H226 lung it was 34.4%; with NCI-H322M lung, 45.9%; with HOP-62 NSCLC, 32.1%; in the experiment with NCI-H460 lung, 17.2%; in the experiment with HOP-92 NSCLC, -11% (active). In addition, the growth was -13.2% (active) in the experiment on NCI-H522 lung; 19.8% with A549/ATCC NSCLC; 47.1% in the experiment with 786-0 renal; 24.6% in the experiment with COLO 205 colon; 53.7% in the experiment on DU-145 prostate; 19.8% in the experiment on K-562 leukemia. Further, the growth is 16.1% with MALME-3M melanoma; 40.6% with MDA-MB-231 breast; 41.1% with RXF 393 renal; 44.6% in the experiment on SF-268 CNS; 29.2% in the experiment on SF-295 CNS; 52.9% in the experiment on SF-539 CNS. Further, the growth in the experiment with UACC-257 melanoma was 28.7%.

In the case of `CC1=CC(=O)C(C(C)C)=CC1=Nc1cc(Br)c(O)c(Br)c1`, the growth was 25.7% with NCI-H23 lung; 84.1% with NCI-H226 lung; 53.6% in the experiment with NCI-H322M lung; 12.7% with HOP-62 NSCLC; 5.15% (active) in the experiment on NCI-H460 lung; 35.5% in the experiment with HOP-92 NSCLC. Moreover, the growth is 55% in the experiment on NCI-H522 lung; 28.2% in the experiment with A549/ATCC NSCLC; 9.71% (active) with 786-0 renal; 144% in the experiment on COLO 205 colon; 3.08% (active) in the experiment with DU-145 prostate; 0.315% (active) with K-562 leukemia. In addition, the growth in the experiment on MALME-3M melanoma was 96.6%; in the experiment on MDA-MB-231 breast, 7.91% (active); in the experiment on RXF 393 renal it was 5.99% (active); in the experiment with SF-268 CNS, 27%; in the experiment on SF-295 CNS, 17%; in the experiment on SF-539 CNS, -33.6% (active). In addition, the growth in the experiment on UACC-257 melanoma is 95.5%.

As to `COc1cc(/C=C/C(=O)c2ccc(Nc3nc(Nc4ccccc4)nc(Nc4ccc(Cl)cc4)n3)cc2)cc(OC)c1OC`, the growth is 15.5% in the experiment with NCI-H23 lung; 39.2% with NCI-H226 lung; 73.3% in the experiment with NCI-H322M lung; 52.7% in the experiment on HOP-62 NSCLC; 50.5% with NCI-H460 lung; 1.92% (active) with HOP-92 NSCLC. Moreover, the growth was 77.3% with NCI-H522 lung; 84.5% in the experiment with A549/ATCC NSCLC; -25.4% (active) in the experiment with 786-0 renal; 94.8% with COLO 205 colon; 77% in the experiment with DU-145 prostate; 28.9% in the experiment on K-562 leukemia. Moreover, the growth is 44.3% in the experiment with MALME-3M melanoma; 58.1% in the experiment with MDA-MB-231 breast; 58.5% in the experiment on RXF 393 renal; 73.2% with SF-268 CNS; 64.3% in the experiment on SF-295 CNS; 72.8% with SF-539 CNS. Moreover, the growth with UACC-257 melanoma is 87.1%.

As to `CC(C)OC(=O)NNC(=O)c1ccncc1`, the growth in the experiment with NCI-H23 lung is 105%; in the experiment with NCI-H226 lung, 107%; with NCI-H322M lung, 92.3%; in the experiment with HOP-62 NSCLC, 108%; with NCI-H460 lung, 106%; with HOP-92 NSCLC, 113%. Moreover, the growth was 88.9% in the experiment with NCI-H522 lung; 105% in the experiment on A549/ATCC NSCLC; 104% in the experiment on 786-0 renal; 110% with COLO 205 colon; 111% in the experiment with DU-145 prostate; 110% with K-562 leukemia. The growth with MALME-3M melanoma is 93%; with MDA-MB-231 breast, 108%; in the experiment with RXF 393 renal it was 120%; with SF-268 CNS, 104%; in the experiment with SF-295 CNS it was 113%; in the experiment with SF-539 CNS, 97.2%. Moreover, in the experiment on UACC-257 melanoma, the growth is 105%.

`O=C(O)c1ccc(CO)o1`: the growth is 110% with NCI-H23 lung; 106% in the experiment on NCI-H226 lung; 105% in the experiment on NCI-H322M lung; 113% with HOP-62 NSCLC; 101% with NCI-H460 lung; 91.5% with HOP-92 NSCLC. For the same molecule, the growth with NCI-H522 lung is 86.4%; in the experiment with A549/ATCC NSCLC, 93.6%; in the experiment on 786-0 renal it was 77.8%; with COLO 205 colon, 115%; in the experiment with DU-145 prostate, 113%; in the experiment with K-562 leukemia, 109%. Besides, the growth in the experiment on MALME-3M melanoma is 113%; in the experiment on MDA-MB-231 breast it was 112%; in the experiment with RXF 393 renal, 104%; with SF-268 CNS, 109%; with SF-295 CNS, 102%; in the experiment with SF-539 CNS, 99.6%. Besides, the growth in the experiment on UACC-257 melanoma is 85.5%.

In the case of `CN(C)S(=O)(=O)n1cnc([C@@H]2[C@@H]3C(=O)OC[C@@H]3C[C@]23N=CN(Cc2ccccc2)C3=O)c1`, the growth in the experiment on NCI-H23 lung was 128%; in the experiment with NCI-H226 lung, 110%; in the experiment on NCI-H322M lung it was 110%; in the experiment on HOP-62 NSCLC it was 95.9%; with NCI-H460 lung, 113%; with HOP-92 NSCLC it was 110%. For the same molecule, the growth in the experiment with NCI-H522 lung is 102%; in the experiment on A549/ATCC NSCLC, 123%; in the experiment on 786-0 renal it was 102%; with COLO 205 colon, 118%; with DU-145 prostate, 111%; with K-562 leukemia it was 116%. Also, the growth in the experiment on MALME-3M melanoma was 110%; in the experiment on MDA-MB-231 breast, 112%; with RXF 393 renal, 126%; in the experiment with SF-268 CNS, 95.6%; in the experiment with SF-295 CNS it was 105%; in the experiment on SF-539 CNS, 98.5%. Besides, the growth in the experiment on UACC-257 melanoma was 116%.
